Rows were chosen to be rich in hits. Some 2.4% of all compounds tested hit in one or more screens of this group.
POLK inh: inhibitors of human DNA polymerase kappa; Q9UBT6; 400,000 compounds, 0.53% hits; Potency, µM (series often up to 107 µM), inactives show at the top dose activity, negative = inhibition, hits mostly inhibitors; purified Pol kappa, fluorescent DNA synthesis assay, 10 min; AID 588579; also: % is scaled to controls: 0 for no effect and ±100 for the full control effect
Target sequence (Q9UBT6 whole entry, looked up): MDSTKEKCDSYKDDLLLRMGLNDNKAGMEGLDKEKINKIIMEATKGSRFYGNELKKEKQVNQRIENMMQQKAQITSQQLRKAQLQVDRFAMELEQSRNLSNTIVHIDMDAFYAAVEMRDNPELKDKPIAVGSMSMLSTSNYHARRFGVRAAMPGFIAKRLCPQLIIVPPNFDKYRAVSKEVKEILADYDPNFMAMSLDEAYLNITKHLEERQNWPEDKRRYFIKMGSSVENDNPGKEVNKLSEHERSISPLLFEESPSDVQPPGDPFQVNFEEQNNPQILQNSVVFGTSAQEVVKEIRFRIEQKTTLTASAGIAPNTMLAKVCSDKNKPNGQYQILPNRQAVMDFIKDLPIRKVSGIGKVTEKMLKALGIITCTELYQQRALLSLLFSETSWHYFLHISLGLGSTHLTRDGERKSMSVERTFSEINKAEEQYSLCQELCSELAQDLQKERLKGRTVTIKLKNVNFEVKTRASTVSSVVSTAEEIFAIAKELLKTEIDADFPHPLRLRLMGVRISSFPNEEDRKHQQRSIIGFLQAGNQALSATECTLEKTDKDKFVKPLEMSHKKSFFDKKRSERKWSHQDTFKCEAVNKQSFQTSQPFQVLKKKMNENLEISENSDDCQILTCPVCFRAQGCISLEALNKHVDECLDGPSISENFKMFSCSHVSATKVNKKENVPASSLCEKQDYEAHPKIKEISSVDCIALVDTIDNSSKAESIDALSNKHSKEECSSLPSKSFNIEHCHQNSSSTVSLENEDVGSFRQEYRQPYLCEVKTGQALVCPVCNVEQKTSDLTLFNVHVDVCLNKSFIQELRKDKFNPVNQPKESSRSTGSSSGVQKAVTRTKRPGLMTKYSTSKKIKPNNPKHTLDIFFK
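First, compounds were pin-transferred onto 10 nM Pol kappa. After 15 min at room temperature, substrate was added to 50 nM final. Fluorescence was then measured kinetically at 0 and 10 min.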
Pol eta inh: blocks human DNA polymerase eta activity; Q9Y253; recombinant Pol eta, fluorescent DNA replication assay; Potency, µM (top dose mostly 114 µM), for the others: at the highest dose activity change, negative = inhibition, most hits filed as inhibitors; 390,000 compounds, 1.2% hits; also: % is scaled to controls: 0 for no effect and ±100 for the full control effect
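Pol eta (10 nM) was preincubated with compounds for 15 min at room temperature, after which fluorescent replication substrate (50 nM final) was added to start the reaction. Fluorescence was read kinetically at 0 and 10 min.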
POLI inh: inhibitors of human DNA polymerase iota; Q9UNA4; Pol iota fluorescent replication assay, 10 min; Potency, µM (highest dose often 115 µM), inactives show at the highest dose activity, negative = inhibition, hits mostly inhibitors; 390,000 compounds, 1% hits; AID 588590
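Pol iota at 10 nM preincubated 15 min with compounds at room temperature; reaction started with fluorescent substrate, 50 nM final. Fluorescence read kinetically at 0 and 10 min; buffer-only wells as negative control.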
FEN1 inhibitor: inhibitors of human flap endonuclease 1; 390,000 compounds, 0.35% hits; P39748; Potency, µM (titrated, usually from 114 µM), without a hit: at the top dose activity change, negative = inhibition, most hits filed as inhibitors; Recombinant FEN1 flap cleavage, fluorescence, 15 min; also: % is scaled to controls: 0 for no effect and ±100 for the full control effect; nearly all actives have a fitted effect of over 65% in size
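Read-out was taken twice, immediately and after 15 min, following addition of 50 nM substrate to 10 nM FEN1 that had sat with test compound for 15 min at room temperature. Curves came from a four-parameter Hill model.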
WRN inhibitor: inhibitors of human WRN helicase. Q14191. WRN helicase unwinding, fluorescent forked duplex, kinetic. Potency, µM (highest dose often 114 µM), without a hit: top-dose activity change, negative = inhibition, usual class: inhibitors. 360,000 compounds, 0.46% hits; also: % is scaled to controls: 0 for no effect and ±100 for the full control effect; nearly all actives have a fitted effect of over 55% in size
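WRN at 20 nM final preincubated with compound 15 min at room temperature; reaction started with 100 nM fluorophore/quencher forked duplex oligonucleotide and 2 mM ATP final. Unwinding followed kinetically by red fluorescence (ex 525, em 598 nm).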
Pol beta inh: DNA polymerase beta (human) inhibition; P06746; Pol beta primer extension/strand displacement, fluorescence kinetic; Potency, µM (top dose mostly 114 µM), for the others: at the top dose activity change, negative = inhibition, actives largely listed as inhibitors; 340,000 compounds, 1.3% hits; also: % is scaled to controls: 0 for no effect and ±100 for the full control effect
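Pol beta (10 nM) was preincubated with compound for 15 min at room temperature. The reaction was then started with 50 nM substrate and read immediately and after a further 10 min at room temperature.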
Numbers without * were called inactive; ? = inconclusive; . = no result shown; ! = a repeat was not active; [ ] = another dose, or the depositor's remark. Calls follow the shape of the dose curve; as a rule, active = well fitted curve in the direction sought with a large enough effect; inconclusive = small, poorly fitted or top-dose-only effect, or another doubt; inactive = no such curve, though single readings can be large; an effect the other way counts as inactive or inconclusive. Potency is read from the fitted curve at half-maximal effect.

SMILES | POLK inh | Pol eta inh | POLI inh | FEN1 inhibitor | WRN inhibitor | Pol beta inh
CCn1c2ccccc2c2cc(/C=N/n3c(-c4cc(C)[nH]n4)n[nH]c3=S)ccc21 | -17% | ? | ? | ? | -12%[11.6 µM] | 50µM*
COc1ccc(NC(=O)N2CCCC2C(=O)NCc2ccc(F)cc2)cc1 (centres undefined) | -4% | 8% | 6% | 6% | -3% | 18%
COc1cc(/C=N/NC(N)=S)ccc1OCC(=O)Nc1ccc(C)c(C)c1 | 5% | ? | ? | -1% | -19% | -1%
C[C@H](C(=O)O)c1cccc(C(=O)c2ccccc2)c1 | 11µM*! | -18% | 15% | . | 3% | .
O=C(NNC(=O)c1ccc([N+](=O)[O-])o1)c1ccccc1 | 4% | -9% | 0% | 1% | -1% | 37%
COc1cccc(CN(C)CC(=O)NC(=O)NCc2ccco2)c1 | ? | 18µM* | 35µM* | -14% | -31%[57.1 µM] | 16µM*
CCOC(=O)CN1C(=O)S/C(=C\c2ccc(-c3cccc(C(=O)O)c3C)o2)C1=O | -20% | ? | ? | 5% | -3%[11.6 µM] | .
CCN(CC)C(=O)C1=C(C)NC(=O)NC1c1c(F)cccc1Cl (centres undefined) | -15% | 6% | 12% | -2% | 0% | 89µM*
CC1(OC(=O)C2CCCC2)C(=O)C=C2C=C(c3ccsc3)N(C3CCCC3)C=C2C1=O (centres undefined) | -4% | -2% | ? | 3% | 12% | 10%
O=C(CSc1nc(NS(=O)(=O)c2ccccc2)cc(=O)[nH]1)Nc1ccc(F)cc1 | 50µM* | ? | 18µM* | ? | ? | 25µM*
CCC1CN(C(=O)N2CCC(C(=O)NCc3cccc(F)c3)CC2)c2cc(C)ccc2O1 (centres undefined) | ? | -8% | 79µM* | ? | . | -23%
Cc1ccc(NC(=O)/C(C#N)=C(\N)C(Cl)(Cl)Cl)nc1 | -2% | 45µM* | 263% | 16% | 32% | 0%
CCOc1cc(CNc2ccc3cn[nH]c3c2)ccc1OC | -36% | ? | ? | 35µM* | -24% | -13%
COc1cccc(NC(=O)Nc2cc(-c3cn4cccnc4n3)ccc2C)c1 | -4% | -28% | 7% | -2% | . | 7.9µM*
O=c1cc(-c2cccc(O)c2O)oc2ccccc12 | 13µM* | . | . | . | . | .
Cc1ccc(C(=O)COC(=O)c2cccc(NC(=O)c3ccc(Cl)cc3Cl)c2)cc1 | -1% | -27% | 14% | 10% | . | 3%
CCCCN1CCCCC1(C)C(=O)NCc1cccs1 (centres undefined) | . | . | . | . | -2% | .
CCN(CC)c1ccc(C=C2C(=O)OC(C)(C(C)(C)C)OC2=O)cc1 (centres undefined) | 2% | -13% | ? | -13% | ? | 14%
Cc1ccc(SCc2ccc(C(=O)NCc3ccncc3)cc2)cc1 | -2% | ? | 28µM* | -1% | -8%[11.6 µM] | ?
CCCCCCCC(=O)OC(CN1CCCCC1)CN1CCCC1=O (centres undefined) | -1% | 0% | -14% | 0% | -1% | 0%
O=C(O)c1ccc(Cn2ccc3ccccc32)o1 | -10% | 45µM* | 10% | 1% | -8% | ?
Cc1ccc(C)c(N2CCN(S(=O)(=O)c3ccc4c(c3)CCN4C(=O)CCC(=O)O)CC2)c1 | -14% | 7% | -5% | 10% | -4% | -27%
C=CCN=c1scc(-c2ccco2)n1/N=C/c1ccc(O)c(O)c1O | 22µM* | ? | 1.8µM* | ? | 50µM* | -96%
CCN(CC)S(=O)(=O)c1ccc(N2CCOCC2)c(NC(=O)c2cccc3ccccc23)c1 | -13% | -9% | 71% | -6% | -9% | 12%
O=S(=O)(c1ccccc1)N1CCSC1c1ccco1 (centres undefined) | -8% | ? | ? | 1% | -21% | 45µM*
SMILES | POLK inh | Pol eta inh | POLI inh | FEN1 inhibitor | WRN inhibitor | Pol beta inh
O=c1c(O)c(-c2ccc(O)c(O)c2)oc2c(OC[C@@H]3O[C@@H](O)[C@@H](O)[C@H](O)[C@H]3O)c(O)cc(O)c12 | 0.32µM* | . | . | . | . | .
CC(C)C[C@@H](CN1CCC[C@H]1CN1C(=O)C(=O)NC[C@@H]1Cc1ccccc1)N1C[C@H](Cc2ccc(O)cc2)N(CCc2ccccc2)C(=O)C1=O | . | . | . | . | -9% | .
COc1ccc(/C=C2\SC(=S)N(CCC(=O)NC3=NCCS3)C2=O)cc1OC | 2% | -14% | -27% | -11% | -3% | 10%
CCC(c1ccc(O)c(O)c1)C(CC)c1ccc(O)c(O)c1 (centres undefined) | 50µM* | 79µM* | 18µM* | ? | ? | .
O=C(Nc1nc2nc(-c3ccccc3)cc(=O)n2[nH]1)c1ccccc1 | 0% | -11% | 7% | -9% | -11% | 0%
COc1ccc(C#Cc2c(-c3ccc(OC)cc3)oc3ccc(-c4ccc(OC)cc4)cc23)cc1 | -14% | -4% | 8% | -3% | -10% | .
O=C(O)c1cccc(N2C(=O)c3cccc4cccc(c34)C2=O)c1 | -6% | 9% | 66% | -4% | -22% | 5%
CCN(CC)CCNc1cccc2sc3ccccc3c(=O)c12 | . | -9% | . | . | -1% | .
O=C(CSc1c2c(nc3ccc(Cl)cc13)CCCC2)N1CCN(c2ccc(Cl)cc2)CC1 | 1% | -12% | -6% | 6% | . | -11%
COc1ccc(CCN2C(=O)CC(C(N)=O)SC2=Nc2ccccc2)cc1 (centres undefined) | -21% | ? | 79µM* | 5% | -17%[57.1 µM] | ?
Cn1cc(/C=C2\SC(=S)N(NC(=O)c3cccc(Cl)c3)C2=O)c2ccccc21 | 10% | 14% | 20% | 8% | 20µM* | 0%
Cc1cccc(/C=N/NC(=O)c2cc(Br)ccc2OCc2ccccc2)n1 | -16% | -24% | ? | 14% | -29% | 45µM*
Nc1c(C(=O)Nc2ccc(S(=O)(=O)N3CCCC3)cc2)sc2nc3ccc(OC(F)(F)F)cc3cc12 | -6% | 40µM* | ? | -9% | ? | 28µM*
CCOc1ccccc1CNC(=O)c1cc2c(=O)n(Cc3ccccc3)ccc2nc1C | -10% | -5% | ? | 1% | . | 25µM*
CS(=O)(=O)Oc1ccc(Br)c2cccnc12 | -1% | -13% | 29% | 21% | 5% | 30%
O=c1cc(-c2cccnc2)oc2c1ccc1ccccc12 | -2% | -4% | 11% | 40µM* | -1%[11.6 µM] | -11%

Screens deposited in PubChem BioAssay by National Center for Advancing Translational Sciences (NCATS).
